Assay results taken from PubChem BioAssay (Tox21).
Inconclusive results are not listed. The source made the active and inactive calls. The call rests on the fitted dose curve; in most records, active means well fitted curve in the direction sought with a large enough effect in the repeat runs; inconclusive means weak or mixed curves; inactive means no such curve, though single readings can be large; an effect the other way counts as inactive or inconclusive.

How the values were obtained:
[1] = qHTS assay to identify small molecule antagonists of the glucocorticoid receptor (GR) signaling pathway - cell viability counter screen (AID 720693); further: nearly all actives have a fitted effect of over 55% in size
[2] = qHTS assay for identifying genotoxic compounds that show differential cytotoxicity against isogenic chicken DT40 cell lines with known DNA damage response pathways - Rev3 mutant cell line (AID 743014); further: nearly all actives have a fitted effect of over 55% in size
[3] = qHTS assay for identifying genotoxic compounds that show differential cytotoxicity against isogenic chicken DT40 cell lines with known DNA damage response pathways - Rad54/Ku70 mutant cell line (AID 743015); further: nearly all actives have a fitted effect of over 60% in size
[4] = qHTS assay to identify small molecule antagonists of the androgen receptor (AR) signaling pathway - cell viability counter screen (AID 743033; further: nearly all actives have a fitted effect of over 45% in size)
[5] = qHTS assay to identify small molecule antagonists of the androgen receptor (AR) signaling pathway using the MDA cell line - cell viability counter screen (AID 743041; further: nearly all actives have a fitted effect of over 45% in size)
Outline: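 qHTS viability read-out; MDA-kb2 AR-luc; R1881-stimulated; 16 h exposure at 37C, 0% CO2; CellTiter-Fluor, 30 min; fluorescence intensity.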

Measured: Potency

CCCCC(CC)COP(=O)(O)O (centres undefined)
inactive: all assays above

CCCCCC#CC(=O)OC
not listed: [3]
inactive: all other assays above

CCN(CC)CCNC(=O)COc1ccc(OC)cc1
inactive: all assays above
